Bioassay records deposited in PubChem BioAssay by several laboratories.
PostGolgi ctrl: inhibits growth of the yeast control strain | efflux-deficient yeast background strain, growth absorbance A615, 16 h | inhibition, % at 10 µM | actives 5% (n = 98,000)
PostGolgi yeast: growth inhibition of a yeast mutant, post-Golgi transport screen; post-Golgi transport phenotypic cell assay; inhibition, % at 10 µM; actives 0.9% (n = 98,000); AID 739;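 also: yeast cells grown in 1536-well plates; yeast grown about 18 h at 30C before absorbance read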
Measles CPE: protection of cells from measles virus; actives 1.5% (n = 140,000); Measles virus-infected cells, CPE protection, absorbance; protection (pct of control), % at 4 µM; in the data active = protection mostly above about 24%, no sharp cut-off; inactive = mostly below about 26%
MT1-MMP txn act: activates MT1-MMP transcription | HT1080 MT1-MMP promoter luciferase reporter, luminescence, overnight; stronger effect = higher value | actives 0.16% (n = 86,000) | AID 750 | activation factor at 10 µM;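 active = activation factor of at least 2 for MT1-MMP transcription at 10 µM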
A number is an active result; - = inactive; . = no result given. In the library only some 5.3% were active in any assay of this set; here they are far more common. Rule as the data show it, unless noted: active = inhibition above about 30%; inactive = the rest.

SMILES	PostGolgi ctrl	PostGolgi yeast	Measles CPE	MT1-MMP txn act
COc1ccccc1NC(=O)c1cc(Sc2nncn2C)nc2ccccc12	33	-	-	-
C=CCn1c(SCc2ccccc2C#N)nnc1-c1cc(Br)ccc1O	52	-	-	-
COc1ccc(C2CC(c3ccccc3)=NN2C(=O)c2cccs2)cc1 (configuration not stated)	67.0	-	-	.
Cc1nnc(N2CCN(C)CC2)c2nn(-c3ccc(Cl)cc3)c(C)c12	.	.	.	-
O=C(NN=C1CCCCCCC1)C(=O)NC1CCCCC1	-	-	-	.
CSc1nc2nccc(/C=C\c3ccccc3)n2n1	-	-	-	.
CCOC(=O)Cc1csc(NC(=O)c2sc3nc4c(C)cc(C)cc4cc3c2N)n1	-	-	-	.
Cn1c(CC(=O)Nc2ccccc2C(F)(F)F)c(Sc2ccccc2)c2ccccc21	.	.	-	.
CCOC(=O)C1=C(C)N(CCCC(=O)O)C(=O)NC1c1ccccc1OC(=O)c1ccc(I)cc1 (configuration not stated)	.	.	.	-
CCOC(=O)NC1(C(F)(F)F)C(=O)NC(C)=C1C(=O)OC (configuration not stated)	-	-	-	.
COC(=O)c1ccc(CNC(=O)COC(=O)C23CC4CC(CC(C4)C2)C3)cc1	.	.	-	.
CCCC(=O)NCCCc1nc2ccccc2n1CCC	40.3	-	-	-
Cc1cc(N)n2ncc(-c3ccccc3)c2n1	-	-	-	-
Cn1c(-c2c(N)n(CCc3ccccc3)c3nc4ccccc4nc23)nc2ccccc21	78	88	-	-
Cn1cc(-c2nnnn2-c2cccc(C(F)(F)F)c2)c(C(F)(F)F)n1	-	-	-	.
CC(=O)OCC1OC(Sc2cccc3cccnc23)C(OC(C)=O)C(OC(C)=O)C1OC(C)=O (configuration not stated)	-	-	-	.
CN(C)S(=O)(=O)Oc1ccsc1C(=O)Nc1cccc(Cl)c1Cl	32	-	-	.
O=[N+]([O-])c1c(Nc2ccccc2)ccc2nonc12	-	-	28	.
COCCCNc1nc2ccccc2nc1NS(=O)(=O)c1cccs1	-	-	-	-
Cc1cc2nnc(SCC(=O)Nc3cccc(S(=O)(=O)N4CCOCC4)c3)n2c2ccccc12	.	.	-	.
COc1ccc(N2CCN(C(CNC(=O)C3CCCCC3)c3cccnc3)CC2)cc1 (configuration not stated)	35	-	-	-
O=C(CNC(=O)c1ccc(-c2ccccc2)cc1)OCc1ccc(Br)cc1	.	.	-	.
Nc1n[nH]c2c1C1(CCCCC1)Cc1ccccc1-2	41.7	-	-	-
Cc1nc2c(Br)cc(Br)cc2cc1O	37	-	-	-
CCOC(=O)CCN(Cc1cccs1)S(=O)(=O)c1ccc(F)cc1	-	-	48	-
SMILES	PostGolgi ctrl	PostGolgi yeast	Measles CPE	MT1-MMP txn act
O=C(O)c1ccc(CSc2nc3ccc(N4C(=O)C5C6C=CC(C6)C5C4=O)cc3s2)cc1 (configuration not stated)	.	.	-	.
O=C(Nc1ccc(OC(F)F)cc1)Nc1cccc(C(F)(F)F)c1	64.0	78.6	-	-
COc1ccccc1OCCn1cc(C(=O)c2ccco2)c2ccccc21	-	35	-	-
Cc1cc(N)c(-n2cc3c(=O)n(C)c(=O)n(C)c3c2)cc1C	32	-	-	-
O=C(CNC(=O)c1cccs1)NCC(=O)OCc1ccc(Cl)cc1	32	-	-	.
CC1(C)CC(=O)c2c(oc3cc4c(cc23)OCO4)C1	.	.	.	-
CC(C)(C)c1ccc(-c2nc(C#N)c(NCc3ccncc3)o2)cc1	-	-	-	2
N#Cc1c(C(F)(F)F)cc(-c2ccc(Cl)c(Cl)c2)nc1SCCN1CCOCC1	-	-	-	.
Cc1ccccc1Oc1ncccc1C(=O)/C(C#N)=C/N(C)C	-	-	-	.
S=c1[nH]nc(-c2ccccc2)n1/N=C/c1ccc(-c2ccccc2Cl)o1	.	.	70	.
Cc1cc(F)ccc1NCC(=O)Nc1ccccc1Br	.	.	50	.
CC(C)(C)C(=O)COC(=O)c1ccc(O)cc1	-	-	54.9	-
Cc1cc(C)nc(NC(=O)COc2cc(Cl)cc(Cl)c2)n1	32	-	-	-
Cc1cc(C)n2nc(SCc3nnc(SCc4ccccc4Cl)s3)nc2n1	36.4	-	-	.
N#Cc1cc(C#N)c(N2CCN(c3cccc(Cl)n3)CC2)nc1N	58.3	-	-	.
CCOC(=O)C(C(=O)Nc1ccc(C)cc1)C1CCCCC1 (configuration not stated)	40	-	-	-
Cc1ccc(CNC(=O)[C@H](C)[C@@H]2C[C@@]2(C)[C@@H](NC(=O)OCc2ccccc2)c2ccccc2)c(F)c1F	.	.	.	-
CCC1=C2CC[C@H]3C(=O)N(C)C(=O)[C@H]3[C@H]2[C@@]2(Cc3ccccc3)C(=NCC3CC3)OC(=O)N2C1=O	.	.	.	-
